Growth data for nine molecules are collected here from PubChem BioAssay (NCI).

The panel holds about 83,000 compounds, 20% with a hit somewhere; the sample as a whole holds those more often.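 Negative percent growth values reflect cell death: -40 means 40% of the cells present at the start died, and -100 means all died.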 Values without a mark were called inactive. Activity calls are given as the source filed them. Rule for the calls: active = growth percent below 10; inactive = the rest.

Test systems include NCI-H23 lung; NCI-H226 lung; NCI-H322M lung; HOP-62 NSCLC; HOP-92 NSCLC; NCI-H522 lung; A549/ATCC NSCLC; 786-0 renal; COLO 205 colon.
Holding throughout (experiment): NCI-60 one-dose screen, 48 h (100 = growth as untreated, 0 = no growth, -100 = all killed)
Common to all, as to conditions: 10 µM unless noted

Take `O=c1cc(-c2ccccc2)[nH]c2ccccc12`: the growth is 39.1% in the assay on NCI-H23 lung; 70.2% in the assay with NCI-H226 lung; 55.4% in the assay with NCI-H322M lung; 49% in the assay on HOP-62 NSCLC; 38.5% in the assay on HOP-92 NSCLC; -46.9% (active) in the assay on NCI-H522 lung. In addition, the growth in the assay on A549/ATCC NSCLC is 19.1%; in the assay with 786-0 renal, 32.3%; with COLO 205 colon it was 5.72% (active).

With `OCC1C2C=CC(C2)C1CO` (stereo unspecified), the growth in the assay on NCI-H23 lung is 108%; in the assay with NCI-H226 lung it was 109%; in the assay on NCI-H322M lung it was 114%; in the assay on HOP-62 NSCLC it was 90.9%; in the assay with HOP-92 NSCLC, 60.5%; in the assay with NCI-H522 lung it was 97%. Also, the growth with A549/ATCC NSCLC is 89%; in the assay with 786-0 renal, 101%; in the assay on COLO 205 colon it was 191%.

In the case of `CC(=O)Oc1ccc(Nc2c3ccccc3nc3ccccc23)cc1`, the growth with NCI-H23 lung was 11.9%; in the assay with NCI-H226 lung, -59.2% (active); in the assay with NCI-H322M lung it was 19.9%; in the assay with HOP-62 NSCLC, 11.2%; with HOP-92 NSCLC it was -3.96% (active); in the assay with NCI-H522 lung, -69.7% (active). The growth in the assay with A549/ATCC NSCLC is -23.7% (active); with 786-0 renal, 16.5%; in the assay with COLO 205 colon, 3.96% (active).

Regarding `COc1ccc(S(=O)(=O)NCCCNc2cc(-c3c(-c4cccc(OC)c4)nc4sccn34)ccn2)cc1`, the growth with NCI-H23 lung is 59.8%; with NCI-H226 lung, 37.7%; with NCI-H322M lung it was 67.6%; in the assay on HOP-62 NSCLC, 80.6%; in the assay on HOP-92 NSCLC, 62.1%; with NCI-H522 lung, 52.7%. In addition, the growth was 42.9% with A549/ATCC NSCLC, 52.1% with 786-0 renal and 35.8% with COLO 205 colon.

With `CCCCCCCCSC1=CC(=O)C(OC)=C(OC)C1=O`, the growth in the assay with NCI-H23 lung was 26.6%; with NCI-H226 lung, 80.9%; with NCI-H322M lung, 89.4%; with HOP-62 NSCLC, 91.3%; in the assay on HOP-92 NSCLC, -31.3% (active); in the assay on NCI-H522 lung, -97.8% (active). The growth is 57.2% with A549/ATCC NSCLC, 61.9% with 786-0 renal and 37.1% in the assay on COLO 205 colon.

`CC[C@]12C=CCN3CC[C@@]4(c5ccc(OC)cc5N(C)[C@H]4[C@@](O)(C(=O)OC)[C@@H]1OC(=O)CCC(=O)N[C@@H](Cc1c[nH]c4ccccc14)C(=O)OC)[C@@H]32`: the growth was 101% with NCI-H23 lung; 104% with NCI-H226 lung; 98.5% with NCI-H322M lung; 90.1% with HOP-62 NSCLC; 66.8% with HOP-92 NSCLC; 78.6% in the assay with NCI-H522 lung. Besides, the growth is 86.8% in the assay with A549/ATCC NSCLC, 91.5% in the assay on 786-0 renal and 98.8% in the assay on COLO 205 colon.

For `Cc1cc2cc3cc(C)c(N(C)C)cc3[n+](C)c2cc1N(C)C`, the growth with NCI-H23 lung is 28.3%; with NCI-H226 lung, 51.6%; in the assay on NCI-H322M lung it was 25.4%; in the assay on HOP-62 NSCLC, 30%; in the assay on HOP-92 NSCLC, -34.6% (active); in the assay on NCI-H522 lung, -5.03% (active). In addition, the growth was 25.8% with A549/ATCC NSCLC, 26.7% in the assay with 786-0 renal and -19.2% (active) in the assay with COLO 205 colon.

On to `O=C(COCc1c(-c2ccccc2)no[n+]1[O-])Nc1ccc(C(=O)/C=C/c2ccc3c(c2)OCO3)cc1`, for which the growth in the assay with NCI-H23 lung was 101%; in the assay with NCI-H226 lung it was 96.6%; in the assay on NCI-H322M lung, 113%; in the assay on HOP-62 NSCLC, 108%; in the assay on HOP-92 NSCLC, 73.2%; in the assay with NCI-H522 lung, 140%. Also, the figures for the growth in the assay on A549/ATCC NSCLC, in the assay on 786-0 renal and in the assay with COLO 205 colon were 85.4%, 113% and 120%, respectively.

As for `COC(=O)[C@H](C(C)C)n1c(=O)c2cc(OC)c(OC)cc2c2cnc3[nH]ccc3c21`, the growth is 62.1% with NCI-H23 lung; 46.4% in the assay with NCI-H226 lung; 48.5% in the assay on NCI-H322M lung; 45.8% in the assay with HOP-62 NSCLC; 13.7% with HOP-92 NSCLC; 62.8% in the assay on NCI-H522 lung. Further, the growth is 40.7% in the assay with A549/ATCC NSCLC, 52.9% in the assay on 786-0 renal and 57.5% in the assay on COLO 205 colon.
